Experimental findings from ChEMBL document CHEMBL3988442, “University of Dundee, Small-Polar-MMV Screening Library” (2021) are described below.

Molecules are shown by their SMILES. For some of these results: Potency and affinity values are given separately.

Common to all, as to design: scale not given: direction of the effect not stated beside the values
For assay [1], the target named is Protein translocase subunit SecA (Escherichia coli (strain K12)) (UniProt P10408). In words: Assay to Identify E. coli SecA ATPase Inhibitors. Format: functional. The settings on record: 30 µM.
Sequence of Protein translocase subunit SecA (Escherichia coli (strain K12)) (P10408 whole entry): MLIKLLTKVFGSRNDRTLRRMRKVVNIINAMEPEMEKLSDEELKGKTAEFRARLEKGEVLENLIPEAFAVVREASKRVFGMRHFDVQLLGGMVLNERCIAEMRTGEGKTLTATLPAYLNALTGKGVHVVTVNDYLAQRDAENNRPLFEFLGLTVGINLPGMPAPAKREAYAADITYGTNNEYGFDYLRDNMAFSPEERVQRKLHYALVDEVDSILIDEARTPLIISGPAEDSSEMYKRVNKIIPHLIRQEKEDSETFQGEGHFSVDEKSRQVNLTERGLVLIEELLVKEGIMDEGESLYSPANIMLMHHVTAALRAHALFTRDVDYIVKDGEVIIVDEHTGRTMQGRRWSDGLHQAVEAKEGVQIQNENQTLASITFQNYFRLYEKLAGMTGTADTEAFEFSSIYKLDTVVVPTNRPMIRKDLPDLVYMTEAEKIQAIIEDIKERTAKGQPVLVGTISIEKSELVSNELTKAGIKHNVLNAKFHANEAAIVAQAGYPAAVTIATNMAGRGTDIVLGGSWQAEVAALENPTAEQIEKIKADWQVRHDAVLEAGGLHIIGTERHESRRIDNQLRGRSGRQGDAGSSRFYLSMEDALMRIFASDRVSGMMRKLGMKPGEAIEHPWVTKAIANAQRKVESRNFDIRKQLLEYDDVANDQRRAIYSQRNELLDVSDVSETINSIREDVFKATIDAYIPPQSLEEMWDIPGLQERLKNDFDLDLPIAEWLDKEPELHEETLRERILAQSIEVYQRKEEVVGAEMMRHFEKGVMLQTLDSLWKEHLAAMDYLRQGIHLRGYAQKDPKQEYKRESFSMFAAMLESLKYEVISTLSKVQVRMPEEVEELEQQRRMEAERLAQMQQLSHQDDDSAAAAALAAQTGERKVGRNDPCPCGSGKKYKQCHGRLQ
For assay [2], the target named is T1, Ubiquitin-activating enzyme e1, putative (Leishmania donovani (strain BPK282A1)) (UniProt E9BSI1).
T1 sequence (whole entry): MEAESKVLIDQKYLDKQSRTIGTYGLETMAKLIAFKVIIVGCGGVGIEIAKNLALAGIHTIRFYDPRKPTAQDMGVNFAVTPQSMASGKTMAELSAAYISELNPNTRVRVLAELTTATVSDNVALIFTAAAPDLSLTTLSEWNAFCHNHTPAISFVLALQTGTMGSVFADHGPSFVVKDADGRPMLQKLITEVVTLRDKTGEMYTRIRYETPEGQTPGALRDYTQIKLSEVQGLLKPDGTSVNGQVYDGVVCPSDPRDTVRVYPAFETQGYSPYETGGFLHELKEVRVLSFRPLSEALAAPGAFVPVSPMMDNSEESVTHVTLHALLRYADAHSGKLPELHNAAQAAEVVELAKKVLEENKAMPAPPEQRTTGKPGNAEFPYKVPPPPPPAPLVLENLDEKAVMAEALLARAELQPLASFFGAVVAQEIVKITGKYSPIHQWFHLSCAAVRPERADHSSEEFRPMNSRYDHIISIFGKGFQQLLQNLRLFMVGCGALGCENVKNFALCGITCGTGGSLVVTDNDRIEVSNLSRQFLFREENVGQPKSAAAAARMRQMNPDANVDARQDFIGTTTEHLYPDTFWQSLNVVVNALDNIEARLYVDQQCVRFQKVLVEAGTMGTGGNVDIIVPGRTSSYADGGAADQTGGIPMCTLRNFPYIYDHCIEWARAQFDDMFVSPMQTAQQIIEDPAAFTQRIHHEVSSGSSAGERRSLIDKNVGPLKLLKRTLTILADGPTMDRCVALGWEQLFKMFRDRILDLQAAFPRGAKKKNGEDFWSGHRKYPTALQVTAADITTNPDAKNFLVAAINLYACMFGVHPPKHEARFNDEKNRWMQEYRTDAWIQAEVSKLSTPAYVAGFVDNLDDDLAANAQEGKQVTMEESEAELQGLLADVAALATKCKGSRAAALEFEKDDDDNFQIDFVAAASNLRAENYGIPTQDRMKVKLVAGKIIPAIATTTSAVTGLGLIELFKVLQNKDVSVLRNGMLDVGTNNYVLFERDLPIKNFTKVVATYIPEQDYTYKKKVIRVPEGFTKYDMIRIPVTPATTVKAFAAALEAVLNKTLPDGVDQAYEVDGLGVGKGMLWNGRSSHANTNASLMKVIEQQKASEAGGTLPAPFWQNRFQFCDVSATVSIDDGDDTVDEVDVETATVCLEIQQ
In words: Leishmania donovani Ubiquitin Activating Enzyme (LdE1). The format is functional. The settings on record: 30 µM.

The target of assay [3] is AMP-activated protein kinase, AMPK (Homo sapiens) (UniProt P54646+O43741+P54619+Q9UGJ0+Q9Y478+Q13131+Q9UGI9). In words: AMP-dependent Kinase enzyme assay. An in vitro enzyme assay that detects ADP turnover that is directly proportional to AMPK activity. This uses naive AMPK that is activated during the assay with MK-8722. The format is functional. The settings on record: 30 µM.

Assay [4] deals with Sialic acid-binding Ig-like lectin 9 (Homo sapiens) (UniProt Q9Y336). In words: Hs-Siglec9 ALPHAscreen SOP 20170721. The conditions noted are these: 10 µM. In general terms: Bead proximity is the source of the signal in Alpha formats.
Sequence of Sialic acid-binding Ig-like lectin 9 (Homo sapiens) (Q9Y336 whole entry): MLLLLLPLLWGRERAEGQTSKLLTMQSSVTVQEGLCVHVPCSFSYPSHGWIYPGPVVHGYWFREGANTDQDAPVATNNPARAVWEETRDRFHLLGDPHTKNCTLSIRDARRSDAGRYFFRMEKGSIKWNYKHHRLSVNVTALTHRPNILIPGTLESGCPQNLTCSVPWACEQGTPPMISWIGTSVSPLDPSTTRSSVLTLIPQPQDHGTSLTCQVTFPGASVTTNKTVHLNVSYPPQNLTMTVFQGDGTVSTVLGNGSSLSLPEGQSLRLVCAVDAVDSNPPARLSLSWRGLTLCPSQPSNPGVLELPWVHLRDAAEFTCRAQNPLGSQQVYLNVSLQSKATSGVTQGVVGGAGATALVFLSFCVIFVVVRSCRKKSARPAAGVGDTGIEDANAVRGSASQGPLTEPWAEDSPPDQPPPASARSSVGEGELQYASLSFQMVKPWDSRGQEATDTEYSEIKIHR
The next assay relates to Trypanosoma cruzi. In words: Trypanosoma cruzi phosphomannomutase and mannose-1-phosphate guanylyltransferase assay. The settings on record: 10 µM. The format is functional.
In assay [5] the target is T2, Arginase-2, mitochondrial (Homo sapiens) (UniProt P78540).
T2 sequence (whole entry): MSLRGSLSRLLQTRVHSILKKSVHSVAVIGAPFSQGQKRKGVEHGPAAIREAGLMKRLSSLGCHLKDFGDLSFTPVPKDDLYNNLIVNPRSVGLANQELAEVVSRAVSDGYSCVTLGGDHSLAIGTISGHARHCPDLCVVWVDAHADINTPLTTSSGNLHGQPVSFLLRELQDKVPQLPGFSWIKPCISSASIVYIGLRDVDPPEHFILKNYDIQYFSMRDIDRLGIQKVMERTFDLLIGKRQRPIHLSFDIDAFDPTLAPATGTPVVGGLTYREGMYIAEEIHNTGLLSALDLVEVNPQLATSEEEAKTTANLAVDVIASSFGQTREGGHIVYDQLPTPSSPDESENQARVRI
In words: in vitro enzyme assay to detect the production of urea directly proportional to the activity of Arginase II. Further: in the data most compounds retested in dose-response had high values. Format: functional. The conditions noted are these: 33.3 µM.

Assay [6] concerns the target T3, Proteasome subunit beta (Trypanosoma cruzi) (UniProt O96673).
T3 sequence (whole entry): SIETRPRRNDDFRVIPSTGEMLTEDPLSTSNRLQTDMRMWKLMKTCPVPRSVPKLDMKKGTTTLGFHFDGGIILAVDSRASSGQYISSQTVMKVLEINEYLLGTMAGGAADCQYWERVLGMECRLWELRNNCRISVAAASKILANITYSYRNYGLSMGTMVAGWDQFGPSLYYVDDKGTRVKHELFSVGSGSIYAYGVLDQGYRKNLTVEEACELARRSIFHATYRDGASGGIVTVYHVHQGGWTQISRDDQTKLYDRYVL
In words: Trypanosoma cruzi proteasome chymotrypsin-like activity (TcProtChymo) assay. Further: in the data most compounds retested in dose-response had high values. The format is functional. The conditions noted are these: 9.37 µM.

The species entered for the next assay is Homo sapiens. In words: To identify inhibition of the IFN signalling (Jak-Stat) pathway via expression of an eGFP reporter gene under the control of an IFN-stimulated response element (ISRE) containing MxA promoter. The format is functional. The conditions noted are these: 30 µM. A general note: Reporter assays use an easily measured gene product as a stand-in for the process of interest.

Assay [7] has as its target T4, Tyrosyl-tRNA synthetase, putative (Trypanosoma cruzi (strain CL Brener)) (UniProt Q4DSP6).
T4 sequence (whole entry): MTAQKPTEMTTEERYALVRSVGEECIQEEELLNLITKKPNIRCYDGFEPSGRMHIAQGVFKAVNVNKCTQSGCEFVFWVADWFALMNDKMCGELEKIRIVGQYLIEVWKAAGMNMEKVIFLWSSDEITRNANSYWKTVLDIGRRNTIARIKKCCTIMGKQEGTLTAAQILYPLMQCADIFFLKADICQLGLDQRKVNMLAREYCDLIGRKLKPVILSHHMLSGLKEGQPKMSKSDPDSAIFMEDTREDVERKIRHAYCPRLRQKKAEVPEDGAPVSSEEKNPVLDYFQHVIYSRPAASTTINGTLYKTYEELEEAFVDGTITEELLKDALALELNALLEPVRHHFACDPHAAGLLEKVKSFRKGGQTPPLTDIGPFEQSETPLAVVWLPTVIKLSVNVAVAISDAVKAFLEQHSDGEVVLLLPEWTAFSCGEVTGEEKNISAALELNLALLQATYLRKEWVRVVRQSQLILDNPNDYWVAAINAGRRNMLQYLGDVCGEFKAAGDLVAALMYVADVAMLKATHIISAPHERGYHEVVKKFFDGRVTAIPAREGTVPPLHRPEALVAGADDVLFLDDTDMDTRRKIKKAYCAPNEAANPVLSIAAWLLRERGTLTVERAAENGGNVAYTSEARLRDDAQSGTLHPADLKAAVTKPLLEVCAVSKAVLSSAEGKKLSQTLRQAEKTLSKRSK
In words: Trypanosoma cruzi tyrosyl tRNA synthetase (TcYRS) _High Tyrosine SOP. Further: in the data most compounds retested in dose-response had high values. The settings on record: 30 µM. The format is functional.

The target of assay [8] is T4, Tyrosyl-tRNA synthetase, putative (Trypanosoma cruzi (strain CL Brener)). In words: Trypanosoma cruzi tyrosyl tRNA synthetase (TcYRS) SOP. The format is functional. The settings on record: 30 µM.
Assay [9] addresses Chromo domain-containing protein 1 (Saccharomyces cerevisiae (strain ATCC 204508 / S288c) (Baker's yeast)) (UniProt P32657). In words: ScCHD-1 Enzyme Inhibition Assay. Further: in the data most compounds retested in dose-response had high values. The settings on record: 30 µM. The format is functional.

Sequence of Chromo domain-containing protein 1 (Saccharomyces cerevisiae (strain ATCC 204508 / S288c) (Baker's yeast)) (P32657 whole entry, the tested form may be a part): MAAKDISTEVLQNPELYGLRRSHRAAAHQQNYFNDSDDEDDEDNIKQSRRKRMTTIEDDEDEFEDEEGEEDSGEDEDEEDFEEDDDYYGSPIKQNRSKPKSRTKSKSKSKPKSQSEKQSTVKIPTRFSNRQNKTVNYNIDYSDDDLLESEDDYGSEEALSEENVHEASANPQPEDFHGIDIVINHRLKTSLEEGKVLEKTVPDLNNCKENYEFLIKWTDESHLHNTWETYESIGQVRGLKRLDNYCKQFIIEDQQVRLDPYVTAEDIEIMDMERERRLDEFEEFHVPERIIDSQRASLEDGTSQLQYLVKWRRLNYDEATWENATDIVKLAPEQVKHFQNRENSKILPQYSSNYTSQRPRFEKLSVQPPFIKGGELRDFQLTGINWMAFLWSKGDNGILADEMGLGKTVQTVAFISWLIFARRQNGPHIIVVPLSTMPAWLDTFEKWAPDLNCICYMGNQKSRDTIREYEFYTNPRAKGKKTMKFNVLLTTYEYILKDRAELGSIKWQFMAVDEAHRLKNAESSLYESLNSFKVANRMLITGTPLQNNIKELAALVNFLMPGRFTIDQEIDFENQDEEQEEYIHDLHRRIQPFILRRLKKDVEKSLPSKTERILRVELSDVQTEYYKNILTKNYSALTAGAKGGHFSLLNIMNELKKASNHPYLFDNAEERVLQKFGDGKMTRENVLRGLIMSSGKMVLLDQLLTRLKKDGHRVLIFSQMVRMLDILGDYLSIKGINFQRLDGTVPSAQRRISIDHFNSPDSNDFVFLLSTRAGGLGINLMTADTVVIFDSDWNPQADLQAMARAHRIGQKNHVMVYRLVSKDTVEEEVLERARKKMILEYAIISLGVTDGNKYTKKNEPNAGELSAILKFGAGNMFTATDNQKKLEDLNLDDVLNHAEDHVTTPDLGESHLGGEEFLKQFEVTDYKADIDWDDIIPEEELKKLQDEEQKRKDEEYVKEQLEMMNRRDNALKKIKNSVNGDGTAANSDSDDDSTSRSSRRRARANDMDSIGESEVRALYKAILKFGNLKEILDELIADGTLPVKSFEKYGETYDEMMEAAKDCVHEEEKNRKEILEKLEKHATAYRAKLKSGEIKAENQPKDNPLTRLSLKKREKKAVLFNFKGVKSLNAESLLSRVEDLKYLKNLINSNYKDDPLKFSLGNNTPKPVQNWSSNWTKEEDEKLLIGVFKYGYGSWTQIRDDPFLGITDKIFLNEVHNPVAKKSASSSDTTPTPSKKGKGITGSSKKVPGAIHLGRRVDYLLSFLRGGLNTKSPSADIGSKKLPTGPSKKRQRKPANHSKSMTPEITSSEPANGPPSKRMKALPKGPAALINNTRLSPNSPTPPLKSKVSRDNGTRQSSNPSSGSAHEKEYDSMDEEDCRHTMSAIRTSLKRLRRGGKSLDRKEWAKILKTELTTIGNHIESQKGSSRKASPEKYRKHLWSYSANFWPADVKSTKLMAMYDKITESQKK

In the case of `O=C(Cc1noc2ccccc12)N1CCCC1c1noc(C2CC2)n1` (stereo unspecified), the Percent Effect in [1] was 0.239%; in assay [2] it was -2.7%; in assay [3] it was -6.79%; in assay [4], 3.85%; in the assay on Trypanosoma cruzi, -4.62%; in assay [5] it was 0%. Moreover, the Percent Effect in assay [6] was 7.39%; in the assay filed under Homo sapiens it was 86.2%; in [7], 2.46%; in assay [8] it was -6.17%; in assay [9], 5.86%.
Take `CC1=N[C@@]2(CC[C@@H]3CN(S(=O)(=O)N(C)C)C[C@@H]32)C(=O)N1CC(C)C`: the Percent Effect in assay [1] was 1.29%; in assay [2] it was 8.11%; in assay [3], 2.53%; in assay [4] it was -13.6%; with Trypanosoma cruzi it was -6.75%; in [5], 4.78%. Moreover, the Percent Effect is 13.3% in assay [6]; 6.52% in the assay filed under Homo sapiens; 5.41% in [7]; 10.3% in assay [8]; -5.11% in assay [9].
On to `Cc1ccc(N(C)C2CCN(C(=O)c3ccsc3)CC2)nn1`, for which the Percent Effect in assay [1] is -3.77%; in assay [2], 5.2%; in assay [3], 5.3%; in [4], 11.4%; in the assay with Trypanosoma cruzi, 5.62%; in assay [5], -7.47%. In addition, the Percent Effect in assay [6] is 10.6%; in the assay listed under Homo sapiens, 1.47%; in assay [7], 5.83%; in [8], 19.5%; in assay [9], -7.83%.
With `CN1C(=O)C(C)(C)COc2cc(NS(=O)(=O)Cc3ccccc3)ccc21`, the Percent Effect in assay [1] was -1.91%; in [2], 16.4%; in assay [3], -12.8%; in assay [4], -8.62%; with Trypanosoma cruzi, 3.72%; in assay [5], -2.73%. The Percent Effect in assay [6] was 15.6%; in the assay listed under Homo sapiens, 57.7%; in assay [7], 7.53%; in assay [8], 12.5%; in assay [9], -6.62%.
On to `CC(C)(C)c1n[nH]c(C2CN(C(=O)c3csnn3)CCO2)n1` (stereo unspecified), for which the Percent Effect in assay [1] is -8.03%; in assay [2] it was 18.4%; in assay [3], -1.35%; in [4] it was 7.53%; with Trypanosoma cruzi it was 7.5%; in assay [5], 1.18%. Further, the Percent Effect in assay [6] is 2.4%; in the assay filed under Homo sapiens it was 6.98%; in [7], 6.38%; in assay [8] it was 15.6%; in assay [9], -19.5%.
In the case of `Cc1nn(C)c(N(C)C)c1CNCC(O)COc1ccccc1` (stereo unspecified), the Percent Effect is -3.8% in assay [1]; 5.48% in [2]; -12.3% in assay [3]; 0.598% in assay [4]; 4.11% in the assay with Trypanosoma cruzi; 2.27% in assay [5]. Moreover, the Percent Effect in [6] was 17.4%; in the assay listed under Homo sapiens it was -13.8%; in assay [7], 5.38%; in [8], 17.5%; in assay [9], -1.71%.
Regarding `CNC(=O)CS(=O)(=O)C1CCN(S(=O)(=O)c2c(F)cccc2F)CC1`, the Percent Effect in assay [1] is -2.05%; in [2] it was -2.74%; in assay [3], 6.92%; in [4] it was 0.634%; with Trypanosoma cruzi, 5.68%; in assay [5], -1.82%. In addition, the Percent Effect in [6] was 3.9%; in the assay listed under Homo sapiens, -17.8%; in assay [7], 1.07%; in assay [8] it was 0%; in [9] it was -1.05%.
For `CC(NC(=O)CCCOc1ccccc1Cl)c1ccncc1` (stereo unspecified), the Percent Effect is -5.33% in [1]; 0% in assay [2]; 2.41% in assay [3]; 0.805% in assay [4]; -8.42% with Trypanosoma cruzi; -2.27% in assay [5]. Besides, the Percent Effect in assay [6] was 6.39%; in the assay listed under Homo sapiens it was 27.7%; in [7] it was -2.15%; in assay [8] it was 2.5%; in assay [9], 110%.
Take `CS(=O)(=O)N1CCC(Oc2cnccn2)CC1`: the Percent Effect is -2.51% in [1]; 10.4% in [2]; -2.43% in assay [3]; 6.29% in [4]; 2.46% with Trypanosoma cruzi; 1.94% in assay [5]. Moreover, the Percent Effect is 14.1% in [6]; 7.55% in the assay filed under Homo sapiens; 4.23% in assay [7]; 11.5% in [8]; -8.42% in assay [9].
With `COCC(=O)N1CCC(c2nccn2CC2CC2)CC1`, the Percent Effect in assay [1] was 0.53%; in assay [2] it was 10.8%; in [3], -6.45%; in assay [4] it was 8.36%; in the assay with Trypanosoma cruzi it was 5.41%; in assay [5], 8.57%. The Percent Effect in assay [6] was 19.8%; in the assay listed under Homo sapiens, -2.14%; in assay [7], 6.88%; in [8], 19.5%; in assay [9] it was -2.23%.
Take `CC(C)c1noc(CN(Cc2cccs2)C2CC2)n1`: the Percent Effect in assay [1] was -4.69%; in assay [2], -5.2%; in assay [3], 7.3%; in assay [4], 44.2%; in the assay on Trypanosoma cruzi it was -5.61%; in assay [5] it was 4.14%. Also, the Percent Effect is 5.16% in assay [6]; 18.1% in the assay listed under Homo sapiens; -4.3% in assay [7]; -8.64% in assay [8]; 2.56% in [9].
